Experimental findings from PubChem BioAssay (EPA / NIEHS) are described below.

Records with an inconclusive call do not appear. The source holds several records for some structures; these can differ, active in one and inactive in another. Calls of active or inactive are those of the source. The calls were made as follows: active = hit-call score of the fitted dose curve at least 0.9, where 1 is the maximum; inconclusive = response in the unintended direction; inactive = score below 0.9.

Usually AC50 stands for the concentration at which the activity in the assay is half-maximal.

In assay [1] the target is Cellular tumor antigen p53 (Homo sapiens) (UniProt P04637). The assay is described as follows: TOX21_p53_BLA_p3_ratio: Tox21 HCT-116 p53 Agonism Beta-lactamase Assay, Ratio, Phase 3 (AID 2283596). In outline: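 Cells were seeded at 4000/well, rested 5 h at 37C, then dosed with DMSO compound solutions (217-fold dilution) for 16 h. CCF4-AM substrate was loaded for 2 h at room temperature, and the 460/530 nm emission ratio was fitted for gain of signal versus DMSO.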
Cellular tumor antigen p53 (Homo sapiens), sequence (P04637 whole entry, looked up): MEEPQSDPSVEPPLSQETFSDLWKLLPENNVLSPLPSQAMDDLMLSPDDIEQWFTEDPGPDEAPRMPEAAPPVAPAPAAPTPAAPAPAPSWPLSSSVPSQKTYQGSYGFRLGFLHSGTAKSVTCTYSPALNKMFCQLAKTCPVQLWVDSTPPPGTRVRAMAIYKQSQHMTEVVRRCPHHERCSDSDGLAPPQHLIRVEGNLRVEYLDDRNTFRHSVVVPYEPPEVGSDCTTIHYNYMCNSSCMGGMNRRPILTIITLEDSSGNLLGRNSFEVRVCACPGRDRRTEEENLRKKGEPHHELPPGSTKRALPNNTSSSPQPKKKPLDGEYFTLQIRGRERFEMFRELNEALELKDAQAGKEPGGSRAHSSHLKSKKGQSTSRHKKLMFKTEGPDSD

A short description of assay [2]: TOX21_p53_BLA_p4_viability: Viability Assessment in the Tox21 HCT-116 p53 Agonism Beta-lactamase Assay, Phase 4 (AID 2283597).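 Also: hits lower the luminescence signal meaning cytotoxicity.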 A digest of the protocol: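 Readout: ATP luminescence (CellTiter-Glo), measured 30 min after reagent addition at RT. The reagent followed a 2 h CCF4-AM incubation, and the cells had been exposed to compound for 16 h at 37C.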
Assay [3] is described as follows: TOX21_p53_BLA_p5_viability: Viability Assessment in the Tox21 HCT-116 p53 Agonism Beta-lactamase Assay, Phase 5 (AID 2283600). In outline:
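Workflow: seed 4000 cells per well, wait 5 h, add compounds (DMSO, 217-fold dilution), incubate 16 h, load CCF4-AM 2 h, add CellTiter-Glo, read luminescence after 30 min.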

Assay [4] has as its target Cellular tumor antigen p53 (Homo sapiens) (UniProt P04637). Briefly: TOX21_p53_BLA_p4_ratio: Tox21 HCT-116 p53 Agonism Beta-lactamase Assay, Ratio, Phase 4 (AID 2283601). In outline: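 HCT116 cells carrying an inducible beta-lactamase reporter were plated at 4000 cells/well, rested 5 h, then exposed to compounds in DMSO (217-fold dilution) for 16 h at 37C. CCF4-AM substrate was loaded 2 h at room temperature; 460/530 nm emission ratio scored gain-of-signal versus DMSO.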

Assay [5] in a line: Tanguay_ZF_120hpf_YSE_legacy: (Legacy) Oregon State University Tanguay Lab 120 Hour Post-fertilization zebrafish Assay for Yolk Sac Edema (AID 2283634). A digest of the protocol: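 Dechorionate (pronase, 4 hpf) → place one 6 hpf embryo per well → static compound exposure, sealed and foil-covered, 28C, to 120 hpf → record yolk sac edema as present or absent. Final DMSO 0.64%.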

Assay [6] in a line: Tanguay_ZF_120hpf_AXIS_legacy: (Legacy) Oregon State University Tanguay Lab 120 Hour Post-fertilization zebrafish Assay for Body Axis Malformation (AID 2283635). A digest of the protocol:
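Chorion is removed with pronase at 4 hpf, then single 6 hpf embryos are dosed (final DMSO 0.64%) and held statically at 28C in sealed, foil-covered plates. At 120 hpf body axis malformation is recorded as present or absent.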

The nature of assay [7]: Tanguay_ZF_120hpf_EYE_legacy: (Legacy) Oregon State University Tanguay Lab 120 Hour Post-fertilization zebrafish Assay for Eye Malformation (AID 2283636). A digest of the protocol: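 Static waterborne exposure of dechorionated zebrafish embryos (strain Tropical 5D), 6 to 120 hpf, sealed plates at 28C, 0.64% DMSO vehicle. Eye malformation is scored as a binary endpoint, with gain of signal analysed relative to DMSO.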

A short description of assay [8]: Tanguay_ZF_120hpf_SNOU_legacy: (Legacy) Oregon State University Tanguay Lab 120 Hour Post-fertilization zebrafish Assay for Snout Malformation (AID 2283637). A digest of the protocol:
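Dechorionated zebrafish, individually housed from 6 hpf in covered, sealed wells at 28C with 0.64% DMSO vehicle, were examined at 120 hpf for snout malformation. Responses were binary and analysed positive-direction relative to DMSO.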

Assay [9] is described as follows: Tanguay_ZF_120hpf_JAW_legacy: (Legacy) Oregon State University Tanguay Lab 120 Hour Post-fertilization zebrafish Assay for Jaw Malformation (AID 2283638). A digest of the protocol:
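Steps: dechorionate 4 hpf embryos (pronase); plate 1/well at 6 hpf; add test chemical, 0.64% DMSO final; seal, cover, hold at 28C statically to 120 hpf; score jaw defect presence/absence microscopically. Dead embryos not scored.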

A short description of assay [10]: Tanguay_ZF_120hpf_OTIC_legacy: (Legacy) Oregon State University Tanguay Lab 120 Hour Post-fertilization zebrafish Assay for Otic Vesicle Malformation (AID 2283639). In outline: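 Brightfield scoring at 120 hpf, binary present/absent; DMSO negative control, 5uM trimethyltin chloride positive control. Static exposure at 28C, final DMSO 0.64% (vol/vol). Dead embryos not scored for malformation.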

Assay [11] is described as follows: Tanguay_ZF_120hpf_PE_legacy: (Legacy) Oregon State University Tanguay Lab 120 Hour Post-fertilization zebrafish Assay for Pericardial Edema (AID 2283640). A digest of the protocol:
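Embryos from wild-type 5D adults were staged, then dosed in 0.64% DMSO. They were kept sealed in the dark at 28C until 120 hpf. Pericardial edema was then recorded as present or absent.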

Assay [12] is described as follows: Tanguay_ZF_120hpf_BRAI_legacy: (Legacy) Oregon State University Tanguay Lab 120 Hour Post-fertilization zebrafish Assay for Brain Malformation (AID 2283641). In outline: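 Wild-type 5D larvae, static waterborne exposure to 120 hpf, 28C, 0.64% v/v DMSO. Brightfield scoring of brain defects, binary; dead embryos excluded. Positive ctrl 5uM trimethyltin chloride.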

The nature of assay [13]: Tanguay_ZF_120hpf_SOMI_legacy: (Legacy) Oregon State University Tanguay Lab 120 Hour Post-fertilization zebrafish Assay for Somite Malformation (AID 2283647). In outline: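 Read-out: presence or absence of somite malformation in 120 hpf larvae, gain-of-signal relative to DMSO baseline. Embryos lacked chorion (pronase, 4 hpf) and were exposed statically from 6 hpf at 28C; dead larvae not scored.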

A short description of assay [14]: Tanguay_ZF_120hpf_PFIN_legacy: (Legacy) Oregon State University Tanguay Lab 120 Hour Post-fertilization zebrafish Assay for Pectoral Fin Malformation (AID 2283648).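 Also: each larva judged yes or no for fin defect by brightfield with dead larvae skipped.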 A digest of the protocol: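 Scoring of pectoral fin malformation was binary, made at 120 hpf on larvae exposed statically from 6 hpf after enzymatic chorion removal. Activity was fitted upward relative to DMSO controls at 0.64% (vol/vol).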

The nature of assay [15]: Tanguay_ZF_120hpf_CFIN_legacy: (Legacy) Oregon State University Tanguay Lab 120 Hour Post-fertilization zebrafish Assay for Caudal Fin Malformation (AID 2283649). In outline:
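Binary presence or absence of caudal fin malformation at 120 hpf, read by brightfield microscopy, with DMSO as baseline. Larvae came from 5D wild-type embryos exposed statically from 6 hpf at 28C after pronase dechorionation.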

The nature of assay [16]: Tanguay_ZF_120hpf_PIG_legacy: (Legacy) Oregon State University Tanguay Lab 120 Hour Post-fertilization zebrafish Assay for Pigmentation Malformation (AID 2283650). In outline:
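Endpoint is incidence of abnormal pigmentation at 120 hpf in dechorionated 5D zebrafish exposed singly from 6 hpf at 28C, DMSO vehicle at 0.64%. Embryos dying by 24 or 120 hpf are excluded from scoring.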

A short description of assay [17]: Tanguay_ZF_120hpf_CIRC_legacy: (Legacy) Oregon State University Tanguay Lab 120 Hour Post-fertilization zebrafish Assay for Circulatory Malformation (AID 2283651). In outline: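 Static exposure, 6–120 hpf, 28C, sealed and dark; one dechorionated 5D embryo/well; DMSO 0.64% v/v final. Binary circulation endpoint by brightfield; dead embryos not scored.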
Assay [18] in a line: TOX21_p53_BLA_p3_viability: Viability Assessment in the Tox21 HCT-116 p53 Agonism Beta-lactamase Assay, Phase 3 (AID 2283593).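 Also: cells exposed to compound for 16 h before reading.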 A digest of the protocol:
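HCT-116 cells (4000/well) rested 5 h at 37C, then got DMSO compounds by pin tool (217-fold dilution) for 16 h at 37C, 5% CO2. After the bla read, CellTiter-Glo was added and luminescence read at 30 min, room temperature.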

Assay [19] deals with Cellular tumor antigen p53 (Homo sapiens) (UniProt P04637). Briefly: TOX21_p53_BLA_p5_ratio: Tox21 HCT-116 p53 Agonism Beta-lactamase Assay, Ratio, Phase 5 (AID 2283599). A digest of the protocol:
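HCT-116 cells carrying a p53-inducible beta-lactamase reporter were seeded at 4000 cells/well and dosed after 5 h with compound in DMSO (217-fold dilution). After 16 h at 37C, CCF4-AM substrate was added for 2 h, and the 460/530 nm emission ratio was scored as gain-of-signal versus DMSO.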

Assay [20] is described as follows: Tanguay_ZF_120hpf_MORT_legacy: (Legacy) Oregon State University Tanguay Lab 120 Hour Post-fertilization zebrafish Assay for Mortality (AID 2283633). In outline: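 5D WT zebrafish, chorion removed 4 hpf; 1 embryo/well from 6 hpf; static exposure to 120 hpf, 28C, dark, sealed. Final DMSO 0.64%. Readout: binary mortality, brightfield, 24 + 120 hpf; DMSO as negative control.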

For the compound `Cc1cc(-c2ccc(N)c(C)c2)ccc1N`, the result in [1], in assay [2], in assay [3], in assay [4], in assay [5] and in assay [6] was inactive. Further, the result in [7], in assay [8], in [9], in assay [10], in [11] and in [12] was inactive. The outcome in assay [13], in assay [14], in assay [15], in assay [16] and in assay [17] was inactive. In addition, the AC50 in assay [4] is 70.7 µM (active).

In the case of `Nn1cnnc1`, the compound was called inactive in assay [18], in [1], in [2], in [4], in [5] and in [6]. For the same compound, the outcome in assay [7], in assay [8], in [9], in [10], in assay [11] and in assay [12] was inactive. Further, the result in assay [14], in assay [15] and in assay [17] was inactive.

As for `Cc1cc2c3c(c1)C(c1ccccc1)=N[C@@H](NC(=O)c1ccncc1)C(=O)N3CC2`, the result in assay [4], in assay [5], in assay [6], in assay [7], in assay [8] and in assay [9] was inactive. In addition, the result in assay [10], in [11], in assay [12], in assay [14], in [15] and in assay [16] was inactive.

In the case of `Cc1cccc(C)c1N`, the result in assay [1], in assay [2], in assay [19], in assay [4], in assay [5] and in assay [6] was inactive. The outcome in assay [7], in assay [8], in assay [11], in [15], in [16] and in assay [17] was inactive.

For the compound `N#Cc1ccc(N(CC(N)=O)CC(F)(F)F)cc1C(F)(F)F`, the result in [2], in assay [3], in assay [20], in [5], in assay [6] and in [7] was inactive. Also, the compound was called inactive in assay [8], in [9], in assay [10], in [11], in assay [12] and in assay [14]. For the same compound, the compound was classed as inactive in [15] and in assay [16].

On to `CCOCCOC(C)=O`, for which the outcome in assay [18], in [1], in [2], in [3], in assay [4] and in assay [5] was inactive. Also, the result in [6], in [8], in [9], in assay [10], in assay [11] and in assay [12] was inactive. Moreover, the outcome in [13], in assay [14], in assay [15], in assay [16] and in [17] was inactive.

On to `Cc1ccccc1CO[C@@H]1C[C@@]2(C(C)C)CC[C@]1(C)O2`, for which the compound was classed as inactive in [5], in [6], in assay [7], in assay [8], in [9] and in assay [10]. For the same compound, the compound was called inactive in assay [11], in [12], in assay [14], in assay [15], in [16] and in [17].

Consider `COc1ccc(O)c(C(C)(C)C)c1`, for which the result in [18], in [1], in assay [2], in assay [4], in assay [5] and in assay [6] was inactive. The compound was called inactive in [7], in assay [8], in assay [9], in [11], in assay [12] and in [14]. Also, the call in [15] and in assay [16] was inactive. Besides, the AC50 in assay [4] is 86.1 µM (active).
